Screening results (PubChem)
SARS PLpro yeast = inhibitors of SARS-CoV papain-like protease in yeast; S. cerevisiae expressing SARS-CoV PLpro, growth rescue; Potency, µM (series often up to 32.9 µM), inactives show at the highest dose activity, positive = growth rescue, actives largely listed as activators; 330,000 tested, 0.19% active; AID 485353; calls by dose curve; also: potency is read from the fitted curve at half-maximal effect; 0% is about no effect; nearly all actives have a fitted effect of over 55% in size
AMA1 RON2 block = inhibitors of Plasmodium falciparum AMA1-RON2 interaction | AID 720542 | Potency, µM (top dose mostly 58.2 µM), for the others: at the highest dose activity change, negative = inhibition, hits mostly inhibitors | AlphaScreen AMA1-biotinylated RON2 peptide binding | 360,000 tested, 0.2% active;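 also: potency is read from the fitted curve at half-maximal effect; 0% = vehicle wells and -100% = peptide control; nearly all actives have a fitted effect of over 45% in size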
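AMA1 (3D7) with his tag at 25 nM final met compounds first, then biotinylated RON2 peptide at 25 nM; detection used donor plus acceptor beads, 10 µg/mL apiece, read by AlphaScreen after 30 min at room temperature.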
CHX counter = counter-screen hit for Shiga toxin inhibitors, cycloheximide | cell reporter, cycloheximide protein synthesis inhibition counterscreen | max response, % | 300,000 tested, 12% active | AID 2314; in the data active = max response mostly above about 13%, no sharp cut-off; inactive = mostly below about 14%; also: read at 38.3 µM for the half of the compounds with a filed dose; 0% is about no effect
Pf growth 96h = inhibits malaria parasite growth, 96 h. P. falciparum luciferase reporter growth, 96 h. Potency, µM (top dose mostly 28.7 µM), inactives show at the highest dose activity change, negative = inhibition, actives largely listed as inhibitors. 320,000 tested, 6.9% active; also: potency is read from the fitted curve at half-maximal effect; % is scaled to controls: 0 for no effect and ±100 for the full control effect
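Luminescence readout: decreased luciferase signal marks inhibited growth of reporter-expressing P. falciparum in infected red cells (2% hematocrit, 0.05% parasitemia final), exposed to compound two generations (96 h, 37 C, 5% CO2).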
Shiga toxin inh = inhibitors of Shiga toxin in Vero cells; Vero cells, Shiga toxin protein synthesis inhibition reporter; inhibition, % at 38.7 µM; 290,000 tested, 9.2% active; AID 2315; in the data active = inhibition mostly above about 28%, no sharp cut-off; inactive = mostly below about 43%; also: 0% is about no effect
Pf growth 48h = P. falciparum growth inhibition at 48 hours (one generation). AID 504832. Potency, µM (top dose mostly 28.7 µM), for the others: at the top dose activity change, negative = inhibition, hits mostly inhibitors. 310,000 tested, 5.9% active. P. falciparum luciferase growth in erythrocytes, 48 h; also: potency is read from the fitted curve at half-maximal effect; % is scaled to controls: 0 for no effect and ±100 for the full control effect
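A one-generation exposure of luciferase-tagged malaria parasites in RPMI 1640/Albumax erythrocyte culture, 37 C and 5% CO2. Inhibition is inferred from decreased luminescence after adding detection reagent.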
* = called active by the depositor; [ ] = remark or other dose. In the library only some 19% were active in any assay of this set; here they are far more common. Unless noted, calls follow the shape of the dose curve; as a rule, active = well fitted curve in the direction sought with a large enough effect; inconclusive = small, poorly fitted or top-dose-only effect, or another doubt; inactive = no such curve, though single readings can be large; an effect the other way counts as inactive or inconclusive.

`O=C1C(Oc2ccccc2)C(c2ccc3c(c2)OCO3)N1CCc1ccc(F)cc1` (stereo not drawn) gave SARS PLpro yeast 3.8%, AMA1 RON2 block 0.3%, CHX counter 4.1, Pf growth 96h 0.0%, Shiga toxin inh 1.7 and Pf growth 48h inconclusive.
`Fc1ccc(CSc2ccc(-c3cccs3)nn2)cc1` gave SARS PLpro yeast 20.2%, AMA1 RON2 block 5.4%, CHX counter 29.8*, Pf growth 96h 83.8%, Shiga toxin inh 38.1 and Pf growth 48h 113.4%.
`Cc1cc(NC(=O)COC(=O)[C@@H]2CCCN2C(=O)c2cccs2)no1` gave AMA1 RON2 block 0.0%.
`CCn1cc(C(=O)O)c(=O)c2cc(S(=O)(=O)N3CCCCCC3)ccc21` gave SARS PLpro yeast -2.1%, AMA1 RON2 block 0.0%, CHX counter 5.6, Pf growth 96h inconclusive, Shiga toxin inh -5.3 and Pf growth 48h 18.6%.
O=C(NCCN1C(=O)S/C(=C\c2ccccc2)C1=O)C1CCN(S(=O)(=O)c2cccs2)CC1 was read as SARS PLpro yeast -8.6%, AMA1 RON2 block 3.2%, CHX counter 0.1, Pf growth 96h 37.6%, Shiga toxin inh 4.6 and Pf growth 48h 17.2%.
For CN1CCc2c(sc3nc(NN)n(-c4ccc(Cl)cc4)c(=O)c23)C1 the results were SARS PLpro yeast -1.6%, AMA1 RON2 block 59.1%, CHX counter 6.9, Pf growth 96h inconclusive and Shiga toxin inh 29.5*.
`CC12CCC(C(=O)N(CCCCN3CCN(c4ccccn4)CC3)C1=O)C2(C)C` (stereo not drawn) gave SARS PLpro yeast -4.7%, AMA1 RON2 block -0.7%, CHX counter 1.8, Pf growth 96h 9.28µM* and Pf growth 48h inconclusive.
Screening COc1ccc(NC(=O)O/N=C/c2c(C)nn(C(C)(C)C)c2C)cc1 returned SARS PLpro yeast -1.2%, AMA1 RON2 block 0.6%, CHX counter 28.9*, Pf growth 96h 281.1%, Shiga toxin inh 45.2 and Pf growth 48h 153.1%.
CCN1CCN(CCCNC(=O)c2ccc(NC(=O)C3=C(C)OCCS3)cc2)CC1 was read as SARS PLpro yeast -1.0%, AMA1 RON2 block 0.0%, CHX counter -8.2, Pf growth 96h inconclusive, Shiga toxin inh -4.1 and Pf growth 48h 11.7%.
For Cc1ccc(CNS(=O)(=O)c2ccc3oc(C(=O)O)c(C)c3c2)cc1 the results were SARS PLpro yeast -6.0%, AMA1 RON2 block -3.3%, CHX counter 1.1, Pf growth 96h inconclusive, Shiga toxin inh -2.8 and Pf growth 48h 14.0%.
Screening Cc1noc(C)c1CSCC(=O)Nc1cc(C(F)(F)F)ccc1N1CCCCC1 returned SARS PLpro yeast -13.0%, AMA1 RON2 block -24.8%, Pf growth 96h inconclusive and Pf growth 48h 4.65µM*.
For Cc1c(Cl)cccc1NC(=S)NN1CCOCC1 the results were SARS PLpro yeast -7.5%, AMA1 RON2 block 6.3%, CHX counter -1.6, Pf growth 96h -9.4% and Shiga toxin inh -10.2.
Screening COc1ccc2nc(N3CCCC(C(=O)NCCCN4CCN(C)CC4)C3)sc2c1 (stereo not drawn) returned SARS PLpro yeast -18.9%, AMA1 RON2 block -1.4%, CHX counter 16.2, Shiga toxin inh -2.1 and Pf growth 48h 7.7%.
Cc1n[nH]c(C)c1S(=O)(=O)N1CCC(C(=O)Nc2cccc(F)c2)CC1 was read as SARS PLpro yeast 0.7%, AMA1 RON2 block 8.9%, CHX counter 6.1, Pf growth 96h inconclusive, Shiga toxin inh -11.5 and Pf growth 48h 9.4%.
Screening Cc1ccccc1NC(=O)C1C2CCCC1C2c1ccccc1 (stereo not drawn) returned SARS PLpro yeast 3.0%, AMA1 RON2 block -11.6%, CHX counter -3.4, Pf growth 96h inconclusive, Shiga toxin inh -13.6 and Pf growth 48h -18.0%.
`N#C/C(=C\c1ccc(Cl)cc1)C(=O)Nc1cccnc1` gave SARS PLpro yeast 0.6%, AMA1 RON2 block 3.7%, CHX counter -0.9, Pf growth 96h 7.7%, Shiga toxin inh -7.7 and Pf growth 48h 0.0%.
Screening Cc1nc(C)n(CC(=O)N2CCCC(C(=O)c3cccc4ccccc34)C2)n1 (stereo not drawn) returned SARS PLpro yeast -0.2%, AMA1 RON2 block 11.4%, CHX counter 14.4*, Pf growth 96h inconclusive, Shiga toxin inh 23.8 and Pf growth 48h 0.0%.
Screening CC1(C(=O)Nc2cnc3ccccc3c2)CCN1Cc1cc2ccccc2o1 (stereo not drawn) returned AMA1 RON2 block 3.1%.
Cc1cccc(OCC(=O)Nc2cc(Cl)ccc2-n2cncn2)c1C was read as SARS PLpro yeast 3.1%, AMA1 RON2 block -7.2%, Pf growth 96h inconclusive and Pf growth 48h inconclusive.
Screening Cc1cc(NC(=O)CSc2nc3ccsc3c(=O)n2NC(=O)c2ccccc2)no1 returned SARS PLpro yeast inconclusive, AMA1 RON2 block 2.8%, CHX counter 36.4*, Pf growth 96h 0.9%, Shiga toxin inh 36.6* and Pf growth 48h 286.3%.
O=C(NC1CCN(S(=O)(=O)c2ccccc2)CC1)c1ccccc1 was read as SARS PLpro yeast -1.6%, AMA1 RON2 block 1.1%, CHX counter 10.9, Pf growth 96h 14.7µM*, Shiga toxin inh -11.3 and Pf growth 48h 9.6%.
`Cc1ccc(S(=O)(=O)N2CCN(C(=O)CSCc3ccc(C(C)C)cc3)CC2)cc1` gave SARS PLpro yeast -3.9%, AMA1 RON2 block -6.4%, Pf growth 96h inconclusive and Pf growth 48h 9.28µM*.
Screening O=C(CSc1nnc2c(n1)[nH]c1ccc(F)cc12)NC1CC1 returned SARS PLpro yeast -2.5%, AMA1 RON2 block 12.7%, CHX counter -4.4, Pf growth 96h 3.29µM*, Shiga toxin inh 13.6 and Pf growth 48h 20.5%.
Screening O=C(NCCCCNC(=O)c1cccs1)c1cccs1 returned SARS PLpro yeast -7.8%, AMA1 RON2 block 0.1%, CHX counter -4.2, Pf growth 96h inconclusive, Shiga toxin inh -2.9 and Pf growth 48h -0.4%.
`CCCCCCC(=O)c1c(C)[nH]c(C(=O)OCC)c1C` gave SARS PLpro yeast -11.9%, AMA1 RON2 block -4.7%, CHX counter 30.3*, Pf growth 96h -15.1%, Shiga toxin inh 81.5* and Pf growth 48h inconclusive.
For c1ccc2c(c1)CCN(c1nc(CN3CCOCC3)nc3sc4c(c13)CCCC4)C2 the results were SARS PLpro yeast -1.4%, AMA1 RON2 block -10.1%, CHX counter -1.2, Pf growth 96h inconclusive, Shiga toxin inh -6.8 and Pf growth 48h 14.7µM*.
Screening CC(C)NC(=S)Nc1ccc2nc3n(c(=O)c2c1)CCCCC3 returned SARS PLpro yeast -17.0%, AMA1 RON2 block -14.9%, CHX counter 11.8, Pf growth 96h 3.2%, Shiga toxin inh 16.9 and Pf growth 48h 8.8%.
`O=C(CSCc1ccccc1)Nc1ccc(F)c(F)c1` gave SARS PLpro yeast -24.8%, AMA1 RON2 block -0.2%[11.6 µM], CHX counter 47.3*, Pf growth 96h -1.8%, Shiga toxin inh 72.6* and Pf growth 48h 56.7%.
For COc1ccccc1-c1ccc(SCC(=O)NCCc2ccccc2)nn1 the results were SARS PLpro yeast 0.7%, AMA1 RON2 block -8.9%, CHX counter -1.8, Pf growth 96h inconclusive, Shiga toxin inh 17.7 and Pf growth 48h -17.0%.
Screening N#Cc1cc2c(nc1SCc1cccnc1)CCCCC2 returned AMA1 RON2 block 0.4%, CHX counter 16.5, Shiga toxin inh 129.6* and Pf growth 48h inconclusive.
